Values joined by “and” are separate entries in the source; they are usually repeats but may differ in a detail not shown here. Equal values may be shown once. About 2,000 (36%) of roughly 5,500 compounds were called active. About 18% were inconclusive and are not listed. No stated cut-off is given here; in the data, active means normalized growth mostly below about 0.91 (no sharp cut-off); inconclusive means no clear call, values can overlap the other calls; inactive means mostly above about 0.92. The list shows a part of the results.
Test: chemical genetic growth profiling, strain panel (AID 1159580);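 further: tested at 20 µM; growth read once vehicle control cultures reached saturation at 30 °C; 1 = growth at the plate median or of vehicle wells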
Conditions: S. cerevisiae deletion strains, growth OD

Measured: normalized growth

CC1(C)C2CC[C@]3(C)C(C(=O)C=C4[C@H]5C[C@@](C)(C(=O)O)CC[C@]5(C)CC[C@]43C)[C@@]2(C)CC[C@@H]1O (stereo partly specified)
active: locus YAL026C, strain drs2, stronger effect = lower value 0.881 | locus YBR009C, strain hhf1, stronger effect = lower value 0.861 | locus YDR137W, strain rgp1, stronger effect = lower value 0.743 | locus YDR392W, strain spt3, stronger effect = lower value 0.493 | locus YGL240W, strain doc1, stronger effect = lower value 0.879 | locus YGL253W, strain hxk2, stronger effect = lower value 0.754 | locus YHR142W, strain chs7, stronger effect = lower value 0.78 | locus YJL095W, strain BCK1 (second series), stronger effect = lower value 0.83 | locus YJL164C, strain tpk1, stronger effect = lower value 0.865 | locus YJL166W, strain qcr8, stronger effect = lower value 0.845
inactive: locus YAL013W, strain DEP1, stronger effect = lower value 1.04 | locus YAL021C, strain ccr4, stronger effect = lower value 1.02 | locus YAL030W, strain snc1, stronger effect = lower value 1 | locus YBL061C, strain skt5, stronger effect = lower value 0.972 | locus YBR021W, strain FUR4, stronger effect = lower value 1 | locus YBR023C, strain chs3, stronger effect = lower value 0.941 | locus YBR171W, strain sec66, stronger effect = lower value 1.02 | locus YBR229C, strain ROT2, stronger effect = lower value 1.04 | locus YBR231C, strain swc5, stronger effect = lower value 0.98 | locus YBR279W, strain paf1, stronger effect = lower value 0.948 | locus YCL011C, strain gbp2, stronger effect = lower value 0.923 | locus YCL016C, strain dcc1, stronger effect = lower value 0.944 | locus YCL029C, strain bik1, stronger effect = lower value 0.962 | locus YCL061C, strain MRC1, stronger effect = lower value 0.96 | locus YCL069W, strain vba3, stronger effect = lower value 0.955 | locus YCR088W, strain abp1, stronger effect = lower value 1.01 | locus YDL005C, strain med2, stronger effect = lower value 1 | locus YDL035C, strain GPR1, stronger effect = lower value 0.969 | locus YDL040C, strain nat1, stronger effect = lower value 0.995 | locus YDL074C, strain BRE1, stronger effect = lower value 1.02 | locus YDL101C, strain DUN1, stronger effect = lower value 1.02 | locus YDL134C, strain PPH21, stronger effect = lower value 1.03 | locus YDL185W, strain tfp1, stronger effect = lower value 1.01 | locus YDL192W, strain arf1, stronger effect = lower value 1.01 | locus YDR001C, strain nth1, stronger effect = lower value 1.02 | locus YDR069C, strain doa4, stronger effect = lower value 0.985 | locus YDR101C, strain arx1, stronger effect = lower value 0.988 | locus YDR150W, strain NUM1, stronger effect = lower value 1.06 | locus YDR159W, strain sac3, stronger effect = lower value 0.977 | locus YDR162C, strain NBP2, stronger effect = lower value 1.02 | locus YDR195W, strain ref2 1.1 | locus YDR297W, strain sur2, stronger effect = lower value 0.963 | locus YDR318W, strain mcm21, stronger effect = lower value 0.994 | locus YDR334W, strain swr1, stronger effect = lower value 1.04 | locus YDR335W, strain msn5, stronger effect = lower value 0.941 | locus YDR388W, stronger effect = lower value 1.01 | locus YDR502C, strain sam2, stronger effect = lower value 1 | locus YEL003W, strain gim4, stronger effect = lower value 0.97 | locus YEL037C, strain rad23, stronger effect = lower value 1.01 | locus YEL061C, strain CIN8 (second series), stronger effect = lower value 0.983 | locus YEL061C, strain CIN8, stronger effect = lower value 1.04 | locus YER015W, strain faa2, stronger effect = lower value 0.933 | locus YER016W, strain bim1, stronger effect = lower value 1.02 | locus YER110C, stronger effect = lower value 1.01 | locus YER111C, strain swi4, stronger effect = lower value 1.01 | locus YER155C, strain BEM2 (second series), stronger effect = lower value 0.874 | locus YER155C, strain BEM2, stronger effect = lower value 1.05 | locus YER167W, strain BCK2, stronger effect = lower value 1.04 | locus YFR010W, strain ubp6, stronger effect = lower value 0.99 | locus YGL078C, strain dbp3, stronger effect = lower value 0.94 | locus YGL086W, strain mad1, stronger effect = lower value 1.01 | locus YGL167C, strain pmr1, stronger effect = lower value 1.02 | locus YGL173C, strain kem1, stronger effect = lower value 0.999 | locus YGL227W, strain vid30, stronger effect = lower value 1.02 | locus YGL248W, strain PDE1, stronger effect = lower value 1.03 | locus YGR078C, strain PAC10, stronger effect = lower value 1.01 | locus YGR135W, strain pre9, stronger effect = lower value 0.985 | locus YGR229C, strain SMI1, stronger effect = lower value 0.984 | locus YGR252W, strain gcn5, stronger effect = lower value 0.935 | locus YHR013C, strain ard1, stronger effect = lower value 0.965 | locus YHR027C, strain rpn1, stronger effect = lower value 0.997 | locus YHR030C, strain SLT2, stronger effect = lower value 1.05 and 1.01 | locus YHR079C, strain IRE1 (second series), stronger effect = lower value 1 | locus YHR079C, strain IRE1, stronger effect = lower value 1.02 | locus YHR094C, strain hxt1, stronger effect = lower value 1.02 | locus YHR129C, strain ARP1, stronger effect = lower value 1.06 | locus YHR200W, strain rpn10, stronger effect = lower value 0.999 | locus YIL066C, strain RNR3, stronger effect = lower value 1.03 | locus YIL073C, strain SPO22, stronger effect = lower value 0.994 | locus YIL125W, strain kgd1, stronger effect = lower value 1.03 | locus YIR030C, strain dcg1, stronger effect = lower value 1.01 | locus YJL092W, strain hpr5, stronger effect = lower value 1.01 | locus YJL095W, strain BCK1, stronger effect = lower value 1.04 and 1.01 | locus YJL115W, strain asf1, stronger effect = lower value 1.04 | locus YJL129C, strain trk1, stronger effect = lower value 0.921 | locus YJL134W, strain LCB3, stronger effect = lower value 1.03 | locus YJL154C, strain vps35, stronger effect = lower value 1.02 | locus YJL168C, strain set2, stronger effect = lower value 1.02 | locus YJL187C, strain SWE1 (second series), stronger effect = lower value 1 | locus YJR043C, strain POL32, stronger effect = lower value 0.969 | locus YJR066W, strain TOR1, stronger effect = lower value 0.96

Reference: PubChem BioAssay AID1159580 (chemical genetic matrix, 2015)
